# ± gives the standard deviation.
# What was measured:
# [1] = tested on: MILI (PIWIL2) piRISC loaded with L1MC piRNA (26 nt); assay: pre-steady-state target cleavage rate (min^-1); guide: L1MC piRNA 5'p-UAACUAAAUACUAUGCAAGCUGUAGG; higher = faster piRNA-guided slicing of the target;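 also: 1 nM active piRISC with 0.1 nM target library at 33 °C single turnover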
# Outline: (§1)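 Cleave-'n-Seq measured uncleaved targets by sequencing after a transcribed, DNA-blocked target RNA library […] was mixed with 1 nM active affinity-purified piRISC holding one synthetic guide, with or without 500 nM GTSF1 partner protein, at 33 °C in HEPES–potassium acetate buffer for 0–8 or 0–960 min. Counts were normalised to depth and to weakly complementary targets, three trials were pooled, and k3 was capped at 0.0001 min^-1. A burst-and-steady-state fit gave the pre-steady-state cleavage rate.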
# [2] = tested on: EfPiwi piRISC loaded with L1MC piRNA (26 nt); assay: pre-steady-state target cleavage rate (min^-1); auxiliary factor: 500 nM Ephydatia muelleri Gtsf1; guide: L1MC piRNA 5'p-UAACUAAAUACUAUGCAAGCUGUAGG; MIWI and MILI are mouse PIWI proteins and EfPiwi is from a freshwater sponge; tags in brackets are library labels; higher = faster piRNA-guided slicing of the target
# Outline: as §1
# [3] = auxiliary factor: 500 nM mouse GTSF1
Sequence,"pre-steady-state target cleavage rate [1, 3]",pre-steady-state target cleavage rate [2],pre-steady-state target cleavage rate ([1]; auxiliary factor: none (no GTSF1))
UCCUCCUACAGCUUGCAUAGAAUUUACAAA,0.0431 ± 0.015,0.00295 ± 0.0029,–
UCCUGGAUGACGAUGCAUAGUAUUUAGUUA,0.0949 ± 0.013,0.00546 ± 0.0027,–
UCCUCCUACAGCUUGCAUAGUAUAUUCAAA,0.125 ± 0.025,0.00316 ± 0.0027,–
UCCUCCUACAGCUUGCAUAGAAUUUAGUAA,0.148 ± 0.035,0.00443 ± 0.0022,–
UCCUCCUACAGCUAGCAUAGUAUUUAGAAA,0.113 ± 0.021,0.00378 ± 0.0016,–
UCCUCCUUCAGCUUCCAUAGUAUUUAGUUA,0.0522 ± 0.015,0.00448 ± 0.0019,–
UCCUGGAUCAGCUUGCAUUGUAUUUAGAUA,0.103 ± 0.019,0.00276 ± 0.0021,–
UCCUGCUACAGCUUGCAUAGUAAUUAGAAA,0.0259 ± 0.0091,0.00362 ± 0.0016,–
UCCUCCUAGUGCUUGCAUAGUAUUUACAAA,0.0188 ± 0.0067,0.00293 ± 0.0029,–
UCCUGGAUCAGCUUGCAUAGUAUUUUGAAA,0.108 ± 0.027,0.00318 ± 0.0016,–
UCCUGCAUCAGCUUGCAUAGUAUUUACAAA,0.126 ± 0.025,0.00323 ± 0.0016,–
UCCUGCUACAGCUAGCAUAGUAUUUUGUUA,0.244 ± 0.031,0.0057 ± 0.0021,–
UCCUGGAUGUGCUUGCAUAGUAUUUAUUA,0.00911 ± 0.0051,0.00271 ± 0.0022,–
UCCUGGUACAGCUUGCAUAGUAUUAAGAAA,0.0213 ± 0.0097,0.00387 ± 0.0017,–
UCCUGGUACAGCUUGCAUAGUAUUUUCUUA,0.0368 ± 0.016,0.00532 ± 0.0034,–
UCCUGGUACAGCUUGGAUAGUAUUUAGUAA,0.202 ± 0.041,0.00283 ± 0.0021,–
UCCUGGUACAGCUUGCAAAGUAUUUAGUAA,0.0794 ± 0.014,0.00304 ± 0.0024,–
UCCUGGUACAGCUUGCUUAGUAUUUAGAAA,0.0808 ± 0.021,0.00224 ± 0.002,–
UCCUCCUACAGCUUGCAUAGUAUAAACAAA,0.165 ± 0.043,0.00398 ± 0.0028,–
UCCUGGAUGUCGAACCAUAGUAUUUAGUCA,–,< 0.0001,< 0.0001
UCCUGGUACAGCAUGCAUAGUAUUUAGAAA,0.0581 ± 0.015,0.00215 ± 0.002,–
UCCUGCUUGUGCUUGCAUAGUAUUUAGUAA,0.0582 ± 0.015,0.00475 ± 0.0026,–
UCCUGGAACAGCUUGCAUAAUAUUUAGUUA,0.298 ± 0.028,0.00487 ± 0.0024,–
UCCUGCUACAGCUUGCAUAGUAAUAAGUUA,0.238 ± 0.03,0.0044 ± 0.002,–
UCCUGCUACAGCUUGCUUAGUAUUUUGUUA,0.156 ± 0.027,0.0127 ± 0.004,–
UCCUGCUACAGCUUGCAUAGAUUUUACAAA,0.00852 ± 0.0044,0.00292 ± 0.0018,–
UCCUCCUACAGCUUCCAUUGUAUUUAGUUA,0.0834 ± 0.015,0.00393 ± 0.0019,–
UCCUGCUACAGCUUGCUUAGAAUUUAGUUA,0.0543 ± 0.011,0.00357 ± 0.0018,–
UCCUGCUACAGCUUGCAUAAGUAUUUAGUUA,0.0171 ± 0.0064,0.00273 ± 0.0019,–
UCCUGGAUGUGCUUGGCAUAGUAUUUAGUUA,0.19 ± 0.057,0.00458 ± 0.0029,–

# Source: the supplement of paper PMC10338343
